Measurements: PubChem BioAssay (EPA / NIEHS)
Several values for one entry are separate records, joined by “and”; a condition that tells them apart may be missing. Identical values can stand only once. The source holds several records for some structures; these can differ, active in one and inactive in another. Activity calls are given as the source filed them. Rule for the calls: active = hit-call score of the fitted dose curve at least 0.9, where 1 is the maximum; inactive = score below 0.9.

Assay: ATG_TCF_b_cat_CIS: Attagene CIS-FACTORIAL HepG2 Assay for human T-Cell-Factor with beta-catenin (TCF/b-cat) (AID 2282965)
Conditions: HepG2 TCF/beta-catenin cis-reporter transcription, actives raise or lower the signal
Summary of the method: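 HepG2, transient MRTU transfection, cis-element-driven reporters (endogenous TFs). 24 h compound exposure. Readout: reporter mRNA by RT-PCR + 6-FAM primer extension, HpaI digest, capillary electrophoresis. Gain/loss fit vs DMSO baseline.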
With `CCC(O)=C1C(=O)CC(C(=O)O)CC1=O` (stereo not drawn) the outcome was “inactive”. In the case of `COC(=O)c1cccc(C)c1S(=O)(=O)NC(=O)Nc1nc(OCC(F)(F)F)nc(N(C)C)n1`, the outcome is reported as “inactive”. In the case of `N[C@@H](Cc1cc(I)c(Oc2ccc(O)c(I)c2)c(I)c1)C(=O)O`, the AC50 is reported as 41.6 µM (active) and 24.3 µM (active) and the outcome is reported as “inactive”. For `S=C([S-])NCCNC(=S)[S-].[Mn+2]`, the outcome was “inactive”. With `CCN(Cc1c(F)cccc1Cl)c1c([N+](=O)[O-])cc(C(F)(F)F)cc1[N+](=O)[O-]` the outcome was “inactive”. With `CC(=O)[C@H]1CC[C@H]2[C@@H]3CCC4=CC(=O)CC[C@]4(C)[C@H]3CC[C@]12C` the outcome was “inactive”. For `S=C(S)NCCNC(=S)S.[Mn+2].[S-]C([S-])=NCCN=C([S-])[S-].[Zn+2]`, the AC50 was 20 µM (active) and 27.8 µM (active) and 26.9 µM (active) and the outcome was “inactive”. In the case of `C#CCOC(=O)[C@@H](C)Oc1ccc(Oc2ncc(Cl)cc2F)cc1`, the outcome is reported as “inactive”. With `c1ccc2[nH]c(-c3cscn3)nc2c1` the outcome was “inactive”. For `CN(C)C(=O)Nc1ccc(Cl)c(Cl)c1`, the outcome was “inactive”. In the case of `CCCN(CCC)c1c([N+](=O)[O-])cc(C(F)(F)F)c(N)c1[N+](=O)[O-]`, the outcome is reported as “inactive”. In the case of `COC(=O)c1ccccc1C(=O)O`, the outcome is reported as “inactive”. For `CC1(C)C(C=C(Cl)Cl)C1C(=O)OCc1cccc(Oc2ccccc2)c1` (stereo not drawn), the outcome was “inactive”. For `C[C@]12CC[C@@H]3c4ccc(O)cc4C[C@@H](CCCCCCCCCS(=O)CCCC(F)(F)C(F)(F)F)[C@H]3[C@@H]1CC[C@@H]2O` (stereo partly drawn), the outcome was “inactive”. For `CCC(C)OC(=O)N1CCCCC1CCO` (stereo not drawn), the outcome was “inactive”. With `COCCO` the outcome was “inactive”. With `c1ccc(Nc2ccccc2)cc1` the outcome was “inactive”. With `O=C(c1ccccc1)C1CCCCC1` the outcome was “inactive”. With `COc1c(Cl)ccc(Cl)c1C(=O)O` the outcome was “inactive”. With `O=C(c1ccc(O)cc1O)c1ccc(O)cc1O` the AC50 was 53.5 µM (active) and the outcome was “inactive”. With `CCOC(=O)c1ccc(O)cc1` the outcome was “inactive”. In the case of `O=C(O)C1(C(=O)Nc2ccc(Cl)cc2Cl)CC1`, the outcome is reported as “inactive”. With `CC(C)(C)[C@@H](O)[C@@H](Cc1ccc(Cl)cc1)n1cncn1` the outcome was “inactive”. In the case of `CC(C)(c1ccc(O)cc1)c1ccc(O)cc1`, the outcome is reported as “inactive”. In the case of `CCOC(=O)C(C)Oc1ccc(Oc2cnc3cc(Cl)ccc3n2)cc1` (stereo not drawn), the outcome is reported as “inactive”. With `N#CSCSc1nc2ccccc2s1` the AC50 was 1.99 µM (active) and the outcome was “inactive”. For `CC(=O)S[C@@H]1CC2=CC(=O)CC[C@]2(C)[C@H]2CC[C@@]3(C)[C@@H](CC[C@@]34CCC(=O)O4)[C@H]12`, the AC50 was 39.1 µM (active) and the outcome was “inactive”. For `CC(C)CCCCCCc1ccc(O)cc1`, the AC50 was 15.2 µM (active) and 16.8 µM (active) and 17.4 µM (active) and the outcome was “inactive”. With `CCOC(=O)NCCOc1ccc(Oc2ccccc2)cc1` the outcome was “inactive”. In the case of `CCNc1nc(N)nc(Cl)n1`, the outcome is reported as “inactive”.

Assay: ATG_TAL_CIS: Attagene CIS-FACTORIAL HepG2 Assay for human TAL Basal Promoter (AID 2282966);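 note: background control endpoint measuring basal TAL promoter reporter mRNA not a specific factor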
Conditions: HepG2 Attagene cis-factorial TAL promoter reporter; actives raise or lower the signal
Summary of the method: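 Human hepatoma HepG2 cells, transfected with promoter-regulated reporter units, were treated 24 h. Reporter transcript levels, measured through RT-PCR and capillary electrophoresis, were fitted for gain or loss relative to DMSO.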
With `CCC(O)=C1C(=O)CC(C(=O)O)CC1=O` (stereo not drawn) the outcome was “inactive”. With `COC(=O)c1cccc(C)c1S(=O)(=O)NC(=O)Nc1nc(OCC(F)(F)F)nc(N(C)C)n1` the outcome was “inactive”. For `N[C@@H](Cc1cc(I)c(Oc2ccc(O)c(I)c2)c(I)c1)C(=O)O`, the outcome was “inactive”. With `S=C([S-])NCCNC(=S)[S-].[Mn+2]` the outcome was “inactive”. In the case of `CCN(Cc1c(F)cccc1Cl)c1c([N+](=O)[O-])cc(C(F)(F)F)cc1[N+](=O)[O-]`, the outcome is reported as “inactive”. For `CC(=O)[C@H]1CC[C@H]2[C@@H]3CCC4=CC(=O)CC[C@]4(C)[C@H]3CC[C@]12C`, the AC50 was 177 µM (active) and the outcome was “inactive”. In the case of `S=C(S)NCCNC(=S)S.[Mn+2].[S-]C([S-])=NCCN=C([S-])[S-].[Zn+2]`, the outcome is reported as “inactive”. In the case of `C#CCOC(=O)[C@@H](C)Oc1ccc(Oc2ncc(Cl)cc2F)cc1`, the outcome is reported as “inactive”. For `c1ccc2[nH]c(-c3cscn3)nc2c1`, the outcome was “inactive”. With `CN(C)C(=O)Nc1ccc(Cl)c(Cl)c1` the outcome was “inactive”. For `CCCN(CCC)c1c([N+](=O)[O-])cc(C(F)(F)F)c(N)c1[N+](=O)[O-]`, the outcome was “inactive”. With `COC(=O)c1ccccc1C(=O)O` the outcome was “inactive”. With `CC1(C)C(C=C(Cl)Cl)C1C(=O)OCc1cccc(Oc2ccccc2)c1` (stereo not drawn) the outcome was “inactive”. For `C[C@]12CC[C@@H]3c4ccc(O)cc4C[C@@H](CCCCCCCCCS(=O)CCCC(F)(F)C(F)(F)F)[C@H]3[C@@H]1CC[C@@H]2O` (stereo partly drawn), the outcome was “inactive”. With `CCC(C)OC(=O)N1CCCCC1CCO` (stereo not drawn) the outcome was “inactive”. With `COCCO` the outcome was “inactive”. For `c1ccc(Nc2ccccc2)cc1`, the outcome was “inactive”. With `O=C(c1ccccc1)C1CCCCC1` the outcome was “inactive”. With `COc1c(Cl)ccc(Cl)c1C(=O)O` the outcome was “inactive”. With `O=C(c1ccc(O)cc1O)c1ccc(O)cc1O` the outcome was “inactive”. With `CCOC(=O)c1ccc(O)cc1` the outcome was “inactive”. With `O=C(O)C1(C(=O)Nc2ccc(Cl)cc2Cl)CC1` the outcome was “inactive”. In the case of `CC(C)(C)[C@@H](O)[C@@H](Cc1ccc(Cl)cc1)n1cncn1`, the outcome is reported as “inactive”. For `CC(C)(c1ccc(O)cc1)c1ccc(O)cc1`, the AC50 was 162 µM (active) and the outcome was “inactive”. For `CCOC(=O)C(C)Oc1ccc(Oc2cnc3cc(Cl)ccc3n2)cc1` (stereo not drawn), the outcome was “inactive”. In the case of `N#CSCSc1nc2ccccc2s1`, the outcome is reported as “inactive”. With `CC(=O)S[C@@H]1CC2=CC(=O)CC[C@]2(C)[C@H]2CC[C@@]3(C)[C@@H](CC[C@@]34CCC(=O)O4)[C@H]12` the outcome was “inactive”. With `CC(C)CCCCCCc1ccc(O)cc1` the outcome was “inactive”. In the case of `CCOC(=O)NCCOc1ccc(Oc2ccccc2)cc1`, the outcome is reported as “inactive”. For `CCNc1nc(N)nc(Cl)n1`, the outcome was “inactive”.
